Measurements taken from PubChem BioAssay AID1159580 (chemical genetic matrix, 2015).
Values joined by “and” are separate entries in the source; they are usually repeats but may differ in a detail not shown here. Equal values may be shown once. Out of some 5,500 compounds screened, about 2,000 (36%) were called active. Another 18% or so got no clear call; they are omitted. Cut-off read from the data, not from the text of the source: active = normalized growth mostly below about 0.91 (no sharp cut-off); inconclusive = no clear call, values can overlap the other calls; inactive = mostly above about 0.92. This is one part of the list.

Test: chemical genetic growth profiling, strain panel (AID 1159580);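 note: tested at 20 µM; growth read once vehicle control cultures reached saturation at 30 °C; 1 = growth at the plate median or of vehicle wells; lower values mean less growth of the strain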
Conditions: S. cerevisiae deletion strains, growth OD

Measured: normalized growth

O=C(O)c1cc(=O)c2cccc(O)c2[nH]1
inactive: locus YAL013W, strain DEP1, active compounds read low 0.999 | locus YAL021C, strain ccr4, active compounds read low 0.995 | locus YAL026C, strain drs2, active compounds read low 1.03 | locus YAL030W, strain snc1, active compounds read low 1.01 | locus YBL061C, strain skt5, active compounds read low 1.02 | locus YBR009C, strain hhf1, active compounds read low 1 | locus YBR021W, strain FUR4, active compounds read low 1.03 | locus YBR023C, strain chs3, active compounds read low 1.03 | locus YBR171W, strain sec66, active compounds read low 1.03 | locus YBR229C, strain ROT2, active compounds read low 0.999 | locus YBR231C, strain swc5, active compounds read low 1.01 | locus YBR279W, strain paf1, active compounds read low 0.984 | locus YCL011C, strain gbp2, active compounds read low 1.02 | locus YCL016C, strain dcc1, active compounds read low 1.05 | locus YCL029C, strain bik1, active compounds read low 0.953 | locus YCL061C, strain MRC1, active compounds read low 1.02 | locus YCL069W, strain vba3, active compounds read low 1.01 | locus YCR088W, strain abp1, active compounds read low 1.02 | locus YDL005C, strain med2, active compounds read low 1.01 | locus YDL035C, strain GPR1, active compounds read low 1.02 | locus YDL040C, strain nat1, active compounds read low 1 | locus YDL074C, strain BRE1, active compounds read low 0.995 | locus YDL101C, strain DUN1, active compounds read low 0.988 | locus YDL134C, strain PPH21, active compounds read low 1.01 | locus YDL185W, strain tfp1, active compounds read low 0.959 | locus YDL192W, strain arf1, active compounds read low 0.985 | locus YDR001C, strain nth1, active compounds read low 1.01 | locus YDR069C, strain doa4, active compounds read low 1.03 | locus YDR101C, strain arx1, active compounds read low 0.977 | locus YDR137W, strain rgp1, active compounds read low 1.01 | locus YDR150W, strain NUM1, active compounds read low 0.97 | locus YDR159W, strain sac3, active compounds read low 0.981 | locus YDR162C, strain NBP2, active compounds read low 1 | locus YDR195W, strain ref2 1 | locus YDR297W, strain sur2, active compounds read low 1.01 | locus YDR318W, strain mcm21, active compounds read low 0.981 | locus YDR334W, strain swr1, active compounds read low 1.02 | locus YDR335W, strain msn5, active compounds read low 1.04 | locus YDR388W, active compounds read low 0.995 | locus YDR392W, strain spt3, active compounds read low 1.08 | locus YDR502C, strain sam2, active compounds read low 0.985 | locus YEL003W, strain gim4, active compounds read low 1.01 | locus YEL037C, strain rad23, active compounds read low 1.01 | locus YEL061C, strain CIN8 (second series), active compounds read low 1.02 | locus YEL061C, strain CIN8, active compounds read low 0.993 | locus YER015W, strain faa2, active compounds read low 1.02 | locus YER016W, strain bim1, active compounds read low 1.04 | locus YER110C, active compounds read low 0.974 | locus YER111C, strain swi4, active compounds read low 1.01 | locus YER155C, strain BEM2 (second series), active compounds read low 1.03 | locus YER155C, strain BEM2, active compounds read low 0.998 | locus YER167W, strain BCK2, active compounds read low 0.994 | locus YFR010W, strain ubp6, active compounds read low 1.01 | locus YGL078C, strain dbp3, active compounds read low 0.987 | locus YGL086W, strain mad1, active compounds read low 0.993 | locus YGL167C, strain pmr1, active compounds read low 1.01 | locus YGL173C, strain kem1, active compounds read low 1.01 | locus YGL227W, strain vid30, active compounds read low 1.01 | locus YGL240W, strain doc1, active compounds read low 0.999 | locus YGL248W, strain PDE1, active compounds read low 0.991 | locus YGL253W, strain hxk2, active compounds read low 1.03 | locus YGR078C, strain PAC10, active compounds read low 0.98 | locus YGR135W, strain pre9, active compounds read low 0.986 | locus YGR229C, strain SMI1, active compounds read low 1.02 | locus YGR252W, strain gcn5, active compounds read low 1.15 | locus YHR013C, strain ard1, active compounds read low 1.01 | locus YHR027C, strain rpn1, active compounds read low 1.03 | locus YHR030C, strain SLT2, active compounds read low 0.985 and 0.961 | locus YHR079C, strain IRE1 (second series), active compounds read low 0.985 | locus YHR079C, strain IRE1, active compounds read low 0.962 | locus YHR094C, strain hxt1, active compounds read low 0.964 | locus YHR129C, strain ARP1, active compounds read low 0.987 | locus YHR142W, strain chs7, active compounds read low 1.03 | locus YHR200W, strain rpn10, active compounds read low 0.984 | locus YIL066C, strain RNR3, active compounds read low 0.994 | locus YIL073C, strain SPO22, active compounds read low 0.949 | locus YIL125W, strain kgd1, active compounds read low 0.975 | locus YIR030C, strain dcg1, active compounds read low 0.99 | locus YJL092W, strain hpr5, active compounds read low 1.02 | locus YJL095W, strain BCK1 (second series), active compounds read low 1.03 | locus YJL095W, strain BCK1, active compounds read low 0.982 and 0.975 | locus YJL115W, strain asf1, active compounds read low 1.01 | locus YJL129C, strain trk1, active compounds read low 1.03 | locus YJL134W, strain LCB3, active compounds read low 0.992 | locus YJL154C, strain vps35, active compounds read low 1.01 | locus YJL164C, strain tpk1, active compounds read low 1.01 | locus YJL166W, strain qcr8, active compounds read low 0.996 | locus YJL168C, strain set2, active compounds read low 0.981 | locus YJL187C, strain SWE1 (second series), active compounds read low 0.95 | locus YJL187C, strain SWE1, active compounds read low 1.03 | locus YJR043C, strain POL32, active compounds read low 0.987 | locus YJR066W, strain TOR1, active compounds read low 0.928
